Source: the supplement of paper PMC11417369
± gives the standard deviation of the averaged measurements. In all, about 25,000 sequences were measured (“ln(normalized median fluorescence intensity)”: median about 8.9, highest 2% from about 10 on). The list comes from a sample in which the highest values are over-represented; it also holds similar and randomly drawn sequences.

Tested on: PfAP2-LT AP2 domain (GST-tagged)
Test: gcPBM binding intensity (ln(normalized median fluorescence intensity)); higher = stronger DNA binding
Method in brief: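 After 1 h on an Agilent 4 × 180k array of primer-extended double-stranded 36-bp intergenic genomic probes and negative controls, bound GST-tagged P. falciparum DNA-binding domains were detected with Alexa488 anti-GST antibody and scanned at 488 nm. The domains had been expressed in E. coli, and binding took place in 1× PBS with 1% milk, 0.2 mg/ml BSA, 0.5% salmon testes DNA and 0.03% Triton X-100. Binding intensity is the highest Masliner-normalised natural-log median intensity across replicate spots of either probe orientation.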

For “AAAAAAATATATATATATATATATATATATATATAT [TGCATGCA_negctrl_site7]”, which “gcPBM binding intensity (ln)” value is on record?
Its value is 9.605 ± 0.064.

How did the “gcPBM binding intensity (ln)” value turn out when “TATTTTTTTTGATATTGTACTTTTTTATTATTTTTT [XGTACX_site566]” was run?
The value was 8.76 ± 0.51.

How did the “gcPBM binding intensity (ln)” value turn out when “CCCATGTAATATTAAACACACACTCATATAACACAA [CACACA_site7906]” was run?
Its value is 9.36 ± 0.26.

Which “gcPBM binding intensity (ln)” value does the source give for “TTATAAAAAGAACAATTAAAAAAAAATAAAATAAAA [XGTACX_negctrl_site398]” here?
Its value is 8.4 ± 0.63.

With “AATATAATGTAATATACACACATATATTTCTCTTTT [CACACA_site5451]” as the sequence, how does the “gcPBM binding intensity (ln)” value read?
The value was 8.95 ± 0.45.

With “GGTGATAATAAGCATACACACACACCCAAAAAAAAA [CACACA_site8137]” as the sequence, how does the “gcPBM binding intensity (ln)” value read?
The value was 9.59 ± 0.35.

Which “gcPBM binding intensity (ln)” value does the source give for “TATATACATACATATACACACATATATATATATATA [CACACA_site401]” here?
The value was 9.72 ± 0.21.

Which “gcPBM binding intensity (ln)” value does the source give for “GGTAAGTACGACTTGACACACATACCCATATATATA [CACACA_site4837]” here?
The value was 9.2 ± 0.55.

“CGTGGGAGCAGACACACACACACACCCATATATATA [CACACA_site334]” was tested. Which “gcPBM binding intensity (ln)” value did it give?
The value was 9.99 ± 0.5.

How did the “gcPBM binding intensity (ln)” value turn out when “AATAATATATATTGTACACACAAAATGGGAAAAAAA [CACACA_site5100]” was run?
Its value is 9.1 ± 0.33.

“ATAAAAATATATGAAACACACAGTTTCTATAAGAAA [CACACA_site4156]” was tested. Which “gcPBM binding intensity (ln)” value did it give?
Its value is 8.68 ± 0.47.

With “TATGTGCACCCATGTACATGCGGACATATGTTATAT [TGCATGCA_site383]” as the sequence, how does the “gcPBM binding intensity (ln)” value read?
Its value is 9.04 ± 0.42.

For “AAGGTAAACGGACACACACACATACAAAAAAAAAAA [CACACA_site5961]”, which “gcPBM binding intensity (ln)” value is on record?
Its value is 9.77 ± 0.67.

How did the “gcPBM binding intensity (ln)” value turn out when “TATACAGATAAATACACACACATATATATATATATA [CACACA_site4178]” was run?
Its value is 10.2 ± 0.33.

For “ATTTTTTTTATTTTTTATATAATTTTTTTATATTAT [CACACA_negctrl_site1521]”, which “gcPBM binding intensity (ln)” value is on record?
The value was 8.69 ± 0.5.

For “TGTTTGAATATAATCACACATTTATATAAAAAGTTA [CACACA_site5237]”, which “gcPBM binding intensity (ln)” value is on record?
Its value is 8.39 ± 0.32.

For “TTTTTTTTTGTTAGTTGTACGTTAAATGAATTTACT [XGTACX_site7675]”, which “gcPBM binding intensity (ln)” value is on record?
Its value is 8.67 ± 0.57.

With “AAAAAAAAAAAAAAATGTACATATATAATATTTATA [XGTACX_site5117]” as the sequence, how does the “gcPBM binding intensity (ln)” value read?
Its value is 8.54 ± 0.57.

How did the “gcPBM binding intensity (ln)” value turn out when “TATAATAAATCAAATGCACACACACTAATAAAAAAA [CACACA_site7937]” was run?
Its value is 9.63 ± 0.35.

For “TCATTCATATGTTACACACACACACCCACATAAAAA [CACACA_site3245]”, which “gcPBM binding intensity (ln)” value is on record?
Its value is 9.8 ± 0.23.

How did the “gcPBM binding intensity (ln)” value turn out when “CATACAGATATATATACACACATACAGATAAATACA [CACACA_site4592]” was run?
The value was 9.3 ± 0.28.

For “CACGCGCACGAACACACACACACACGCATATAAATA [CACACA_site7103]”, which “gcPBM binding intensity (ln)” value is on record?
The value was 9.86 ± 0.33.

How did the “gcPBM binding intensity (ln)” value turn out when “TAATAAATAAATGACACACACACACCCAAAAAAAAA [CACACA_site2623]” was run?
The value was 10.1 ± 0.41.

Which “gcPBM binding intensity (ln)” value does the source give for “AGAACCATATATAAATGTACATGTTAATATGAATAA [XGTACX_site130]” here?
Its value is 8.93 ± 0.42.

How did the “gcPBM binding intensity (ln)” value turn out when “TACACATACAGACATACACACATACCCATATACTCA [CACACA_site5037]” was run?
Its value is 9.6 ± 0.41.

With “ACAAAATAAAGACACACACACAAACACAAAAAAATA [CACACA_site7568]” as the sequence, how does the “gcPBM binding intensity (ln)” value read?
The value was 10.1 ± 0.38.

For “ACACATACATATACATACACATTGTTTTCATGCATC [XGTACX_negctrl_site126]”, which “gcPBM binding intensity (ln)” value is on record?
Its value is 9.2 ± 0.39.

“AACAAATACAGACACACACACACACCCAAAAAAAAA [CACACA_site515]” was tested. Which “gcPBM binding intensity (ln)” value did it give?
The value was 10.2 ± 0.26.

With “ATGGTTTTTATTTTATGTACTTACTAAAATGAATAA [XGTACX_site4317]” as the sequence, how does the “gcPBM binding intensity (ln)” value read?
Its value is 8.52 ± 0.37.

Which “gcPBM binding intensity (ln)” value does the source give for “TAACTTTGAAAAGATGGTACACAATAATATATATAT [XGTACX_site8667]” here?
The value was 8.83 ± 0.35.

Which “gcPBM binding intensity (ln)” value does the source give for “CAATGTTGTACATACACACACACAAAAAAAAAATAA [CACACA_site2407]” here?
The value was 9.6 ± 0.45.

For “AACAGAATAATACTAAATGAACGATTTCTCTTTATG [GTGCAC_negctrl_site376]”, which “gcPBM binding intensity (ln)” value is on record?
Its value is 8.6 ± 0.51.

With “TATATACACGCACATACACACAAATAAAAAAACACC [CACACA_site7578]” as the sequence, how does the “gcPBM binding intensity (ln)” value read?
The value was 9.67 ± 0.31.

Which “gcPBM binding intensity (ln)” value does the source give for “TTTCTTAAATATATTGAGGAATAAAAAGAAGAAAAG [GTGCAC_negctrl_site281]” here?
The value was 8.33 ± 0.4.

How did the “gcPBM binding intensity (ln)” value turn out when “TTTTCAATTAATAATACACACATGTATATATCATTA [CACACA_site7539]” was run?
Its value is 8.81 ± 0.43.

For “ATAATTATATAAATATATATAATATATATATGAAAA [XGTACX_negctrl_site357]”, which “gcPBM binding intensity (ln)” value is on record?
Its value is 8.58 ± 0.58.

Which “gcPBM binding intensity (ln)” value does the source give for “GGTACATACAAACACACACACAAAAAAAAAAAAATA [CACACA_site1577]” here?
The value was 9.65 ± 0.4.

“ATATAATCAGCTTCTCTTTTATGCTAAAAAAAAAAA [CACACA_negctrl_site1310]” was tested. Which “gcPBM binding intensity (ln)” value did it give?
Its value is 8.25 ± 0.3.

For “GTTTGGTGGTGTTTTGGTACGTACGGGGGTGTATGT [XGTACX_site1211]”, which “gcPBM binding intensity (ln)” value is on record?
The value was 9.88 ± 0.16.

How did the “gcPBM binding intensity (ln)” value turn out when “CGTACATAATTTTAATCACACACAAACAAACACATA [CACACA_site7947]” was run?
The value was 9.42 ± 0.34.

“CACCCATACAGACATACACACACATATATATTAATA [CACACA_site8077]” was tested. Which “gcPBM binding intensity (ln)” value did it give?
Its value is 9.67 ± 0.27.

“TACAAACAGACATATACACACAAAAAAAAAATAAAA [CACACA_site2562]” was tested. Which “gcPBM binding intensity (ln)” value did it give?
Its value is 9.16 ± 0.43.

With “TATATATATATATACACACACACACCGATATATATA [CACACA_site8813]” as the sequence, how does the “gcPBM binding intensity (ln)” value read?
Its value is 10 ± 0.11.

How did the “gcPBM binding intensity (ln)” value turn out when “AACCACATACATATAACACACATATACAATATATAT [CACACA_site8607]” was run?
Its value is 9.29 ± 0.39.
